# KB-V1 cytotox = qHTS assay for MDR1-selective chemotherapeutics: Primary screen using the drug-selected MDR subline cells KB-V1; KB-V1 MDR cells viability, CellTiter-Glo, 72 h; Potency, µM (highest dose often 46.1 µM), usual class: cytotoxic; hit rate 3.4% among 400,000; further: on the % scale 0 is the no-effect control and ±100 the full control effect; nearly all actives have a fitted effect of over 60% in size
#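 KB-V1, DMEM (no phenol red) + 10% FBS; cpd pin-transferred, titration series; 72 h, 37 degrees C; CellTiter-Glo, luminescence. Data normalized, curve-fit.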
# ATXN viability = Viability Counterscreen for Primary qHTS for Inhibitors of ATXN expression; S2 cells (HEK-293 line with an ATXN2-luciferase reporter) viability, CellTiter-Fluor protease fluorescence, 24 h; Potency, µM (doses to about 56.7 µM), usual class: cytotoxic; hit rate 0.49% among 400,000; further: nearly all actives have a fitted effect of over 40% in size
# KB-3-1 tox = qHTS assay for MDR1-selective chemotherapeutics: Primary screen using the parental adenocarcinoma cell KB-3-1; KB-3-1 viability, CellTiter-Glo ATP luminescence, 72 h; AID 1347075, 2019; hit rate 1.4% among 400,000; Potency, µM (doses to about 46.1 µM), actives largely listed as cytotoxic; further: on the % scale 0 is the no-effect control and ±100 the full control effect; nearly all actives have a fitted effect of over 60% in size
#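 KB-3-1 parental drug-naive adenocarcinoma cells in DMEM/10% FBS, incubated 72 h at 37 C with pin-transferred compounds across a concentration series. Viability by CellTiter-Glo luminescence; concentration-response curves fitted after normalization.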
# HT1080NT lethal = qHTS for induction of synthetic lethality in tumor cells producing 2HG: qHTS for the HT-1080-NT fibrosarcoma cell line. HT-1080-NT fibrosarcoma viability, CellTiter-Glo ATP luminescence, 48 h. Potency, µM (titrated, usually from 46.1 µM), for inactives: at the highest dose activity, negative = less viability, hits mostly cytotoxic. hit rate 1.6% among 360,000;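 further: NT is the 2HG producing partner of a matched IDH1 knockdown line; 0% = DMSO-treated cells and -100% = media-only wells without cells; nearly all actives have a fitted effect of over 55% in size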
#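 750 cells/well, RPMI + 5% FBS; 2 h settle, compound pin-transfer, 48 h at 37 degrees C. CellTiter-Glo 10 min RT, luminescence. Normalized to DMSO and media-only wells.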
# HT1080 IDH1KD tx = qHTS for induction of synthetic lethality in tumor cells producing 2HG: qHTS for the HT-1080-IDH1KD cell line; HT-1080 IDH1 knockdown viability, ATP luminescence, 48 h; hit rate 2% among 360,000; Potency, µM (highest dose often 46.1 µM), for the others: at the top dose activity, negative = toxicity, most hits filed as cytotoxic;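 further: 0% = DMSO wells and -100% = cell-free medium wells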
#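 In this qHTS, HT-1080 cells depleted of IDH1 are exposed for 48 h at 37 °C to compound titrations. Toxicity is scored from CellTiter-Glo luminescence, with DMSO as full viability and medium alone as none.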
# ATXN2 expr inh = Primary qHTS for Inhibitors of ATXN expression; HEK-293 ATXN2-luciferase reporter, luminescence, 24 h; Potency, µM (doses to about 57 µM), for the others: top-dose activity change, negative = inhibition, most hits filed as inhibitors; hit rate 0.72% among 360,000; AID 1745845, 2022; further: on the % scale 0 is the no-effect control and ±100 the full control effect; nearly all actives have a fitted effect of over 55% in size
#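 qHTS (up to 57 uM final) was run with 24 h compound exposure of reporter cells at 37 °C. Each well was multiplexed: SteadyGlo luminescence measured ATXN2-luciferase expression after a fluorogenic Gly-Phe-AFC viability readout (25 uM final).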
# Starred values were filed as active, the others as inactive; i = inactive; ? = inconclusive; · = no result shown; [ ] = another dose, or the depositor's remark. Compounds with a hit are over-represented: about 6.2% of the library has one in this group of screens. The call rests on the fitted dose curve; in most records, active means well fitted curve in the direction sought with a large enough effect; inconclusive means small, poorly fitted or top-dose-only effect, or another doubt; inactive means no such curve, though single readings can be large; an effect the other way counts as inactive or inconclusive. Potency means the concentration at half of the fitted maximal effect.
SMILES,KB-V1 cytotox,ATXN viability,KB-3-1 tox,HT1080NT lethal,HT1080 IDH1KD tx,ATXN2 expr inh
CCOc1cc(C(=S)N2CCOCC2)ccc1OC(=O)c1ccccc1,i,i,i,-1.3%,2.7%,·
O=c1cc(N2CCN(c3cccc(Cl)c3)CC2)[nH]c(=O)n1C1CCCCC1,?,i,?,5.6%,2.5%,?
COc1ccccc1C(=O)N1CCOc2ccc(CN3CCN(Cc4ccccn4)CC3)cc2C1,·,i,·,·,·,·
Cn1c(SCC(=O)Nc2nc3ccccc3s2)nnc1-c1ccccc1,i,i,i,-8.6%,-7.1%,1.8%
CC(Oc1ccccc1)C(=O)NNC(=O)c1ccccn1 (centres undefined),4.61µM*,?,?,-21.8%,?,?
Cc1cccc(C(C)C)c1NC(=O)C1CN(S(=O)(=O)c2ccccc2)CCN1S(=O)(=O)c1ccccc1 (centres undefined),4.11µM*,i,i,7.5%,2.5%,-6.5%
Cc1ccc(NC(=O)C(c2ccccc2)N2CCN(CC(=O)NC3CC3)CC2)cc1Cl (centres undefined),i,i,i,2.2%,1.1%,-28.0%
C(=N\n1cnnc1)/c1ccc2c(c1)OCO2,i,i,i,?,9.9%,4.4%
CC(=O)c1cccc(Nc2cc(C)nc3ccc(C)cc23)c1,?,i,?,18.4µM*,?,-18.8%
O=C(N/N=C/c1cccc(F)c1)c1cc(-c2ccco2)nc2ccccc12,?,?,?,?,16.4µM*,12.6%
O=C(N/N=C/c1ccc2c(c1)OCO2)c1cc(-c2ccc(F)cc2)nc2ccccc12,8.2µM*,?,?,?,?,30.1%
COc1ccc2nc3n(c(=O)c2c1)-c1ncccc1C(=O)NC3CC(C)C (centres undefined),?,i,i,16.9%,1.6%,0.2%
CCOC(=O)c1c(-c2ccc(C)o2)csc1NC(=O)CSc1nncs1,14.6µM*,i,i,?,?,4.9%
COc1ccc(-c2cc(C(=O)N3CCCC3)c3ccccc3n2)cc1,i,i,?,-17.0%,-9.5%,4.8%
Cc1ccc(-n2c(Cc3cccn3C)nnc2SCC(=O)NCc2ccc3c(c2)OCO3)cc1,14.6µM*,i,?,7.3%,-2.0%,-13.8%
O=C(CCl)NCCCN(C(=O)C(Cl)Cl)c1ccc([N+](=O)[O-])cc1,?,31.6µM*,i,?,?,·
COc1ccc(Cn2ccc3nc(C)c(C(=O)Nc4cc(OC)c(OC)c(OC)c4)cc3c2=O)cc1,i,i,i,·,·,-3.1%
CN(C)CC1CCCCC1C1(O)c2ccccc2CSc2sccc21 (centres undefined),i,i,i,17.8µM*,17.8µM*,0.0%
O=C(N/N=C/c1cc(O)ccc1Br)c1cccnc1,i,?,20.6µM*,?,?,2.82µM*
O=C(NCCCN1CCN(c2ccc(F)cc2)CC1)Nc1ccc(Cl)cc1,i,?,i,·,·,?
Cc1c(Cl)cccc1NC(=O)CNS(=O)(=O)c1cccs1,i,i,i,·,·,2.9%
CC(=O)c1ccc(N2CCN(c3nc4c(S(=O)(=O)c5ccc(C)c(C)c5)nnn4c4ccc(Cl)cc34)CC2)cc1,i,i,i,·,·,-4.7%
CCCOc1ccc(-c2nonc2NC(=O)c2oc3ccc(Cl)cc3c2C)cc1OCCC,i,i,i,·,·,10.6%
Cc1[nH]n(-c2ccc([N+](=O)[O-])cc2)c(=O)c1C=NCCc1ccc(S(N)(=O)=O)cc1,i,i,?,-23.3%,?,-17.6%
O=C(CSc1nc2c([nH]c3ccccc32)c(=O)n1-c1ccccc1F)Nc1cccc(C(F)(F)F)c1,?,?,14.6µM*,·,·,?
SMILES,KB-V1 cytotox,ATXN viability,KB-3-1 tox,HT1080NT lethal,HT1080 IDH1KD tx,ATXN2 expr inh
CCn1c(SC)nc2cc(S(=O)(=O)N3CCCCC3)ccc21,i,i,20.6µM*,-9.1%,?,-9.2%
Cc1ccc(NC(=O)c2nc(S(C)(=O)=O)ncc2N(Cc2ccccc2)Cc2ccco2)c(C)c1,i,i,i,·,·,-0.4%
CCOC(=O)c1noc2ncnc(N(CCC(=O)OC)c3ccccc3)c12,i,i,i,·,·,-3.0%
NCCNc1ncnc2ccc(-c3ccc4c(c3)OCO4)cc12,i,·,?,·,·,·
Cc1ccc(N2CCN(C(=O)Cn3ncc4c([nH]c5ccc(C)cc54)c3=O)CC2)c(C)c1,i,i,i,·,·,-1.8%
Cn1nnnc1Sc1ncnc2scc(-c3ccc(Br)cc3)c12,?,12.6µM*,11.6µM*,·,·,15.8µM*
Cc1cccc(N(CC(=O)Nc2ccccc2F)S(C)(=O)=O)c1,23.1µM*,i,i,7.7%,-1.3%,-6.7%
NS(=O)(=O)c1ccc(S(=O)(=O)N2CCN(c3nc(-c4ccccc4)nc4ccccc34)CC2)cc1,·,·,·,-16.2%,-22.6%,·
Cc1ccc(C2C=C(c3ccc(Cl)cc3)Nc3nc(NC(=O)c4ccco4)nn32)cc1 (centres undefined),?,·,i,·,·,-18.0%
Cc1ccc(S(=O)(=O)NNC(=O)c2ccc(C(=O)N(c3ccccc3)c3ccccc3)cc2)cc1,i,·,i,·,·,·
O=C(c1ccncc1)c1ccc(N2CCN(C3CC(=O)N(Cc4cccs4)C3=O)CC2)cc1 (centres undefined),i,i,?,11.6µM*,-28.5%,·
CCOC(=O)/C(C#N)=C1/SC(CC)C(=O)N1c1ccc(Br)cc1 (centres undefined),8.2µM*,i,i,-1.7%,13.7%,5.1%
Cc1ccc(Cl)cc1NS(=O)(=O)c1ccccc1,i,i,i,-8.1%,-21.0%,-16.5%
COc1ccc(CCN2C(=O)c3[nH]nc(-c4ccccc4O)c3C2c2ccccc2)cc1OC (centres undefined),23.1µM*,i,16.4µM*,?,32.6µM*,-24.9%
CNC(=S)N=Nc1c(O)[nH]c2ccc(C(C)C)cc12,20.6µM*,i,?,1.4%,-1.5%,-30.4%
C=C(C)C1CCC(C)=C1CC(C)(C)/C=N\n1cnnc1 (centres undefined),14.6µM*,i,i,-24.7%,-2.8%[9.24 µM],-6.9%
Cc1cc(C(=O)COC(=O)c2ccc[nH]c2=O)c(C)n1-c1ccc(F)cc1,18.4µM*,i,i,-1.8%,13.1%,-1.9%
Cc1ccccc1OCC(=O)NCC(=O)OCc1ccc2ccccc2c1,i,·,i,·,·,·

# Screening results deposited in PubChem BioAssay by National Center for Advancing Translational Sciences (NCATS).
